Compound activity deposited in PubChem BioAssay by several laboratories.
In the library only some 3% were active in any assay of this set; here they are far more common.
TRPM1 prom inh = MITF TRPM1 promoter inhibition in SK-MEL-5 cells | SK-MEL-5 TRPM1 promoter luciferase, 24 h | inhibition, % at 12.5 µM | hit rate 0.83% among 330,000;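 active = mean inhibition across replicates of 60% or more, whatever share of single replicates reaches that level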
LMP1 NFkB inh = inhibitors of Epstein-Barr LMP1-induced NF-kappaB reporter | LMP1-induced NF-kappaB luciferase reporter cells, luminescence | inhibition, % at 12.5 µM | hit rate 0.69% among 350,000; in the data active = inhibition above about 41%;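 note: 0% = neutral control wells and 100% = reference inhibitor control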
KKLEB tox = reduces viability of KKLEB cystic fibrosis airway cells; KKLEB CF airway cells viability, ATPlite luminescence, overnight; active compounds read low; cells stimulated with P. aeruginosa culture filtrate; activity change (cytotoxicity), % at 5 µM; hit rate 0.36% among 360,000;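 active = corrected activity change at or below -50% at 5 µM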
Peg3 promoter = Peg3 promoter activity inhibition; hit rate 1.7% among 360,000; HeLa PEG-Prom luciferase reporter, luminescence, overnight; AID 588405; inhibition, % at 20 µM;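 active = inhibition of at least 50% at 20 µM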
HIF-2a block = blocks HIF-2a reporter activity | hit rate 0.72% among 360,000 | AID 624352 | inhibition, % at 18.8 µM | 786-0 RCC cells HIF-2a reporter, luciferase luminescence, overnight;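 active = inhibition of the luminescence signal of 40% or more relative to plate controls, in a single-dose primary screen at 18.75 µM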
CF NFkB block = cystic fibrosis NF-kB activation inhibition. KKLEB NF-kB-GFP reporter, PAF-induced, GFP fluorescence overnight. inhibition, % at 5 µM. hit rate 0.86% among 360,000;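 active = at least 50% inhibition at 5 µM, scaled per plate between neutral and stimulator controls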;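 note: PAF is a Pseudomonas aeruginosa culture filtrate used as stimulus; plate controls were PAF-stimulated DMSO wells for no effect and unstimulated DMSO wells for full effect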
* = called active by the depositor.

For CC1C=CC(C)C(C(=O)c2ccccc2)C1C(=O)c1ccccc1 (configuration not stated) the results were LMP1 NFkB inh 0.8, KKLEB tox -3.2, Peg3 promoter 15.2, HIF-2a block 13.6 and CF NFkB block -4.8.
CC(=O)NC1=C(N(C)C2CCS(=O)(=O)C2)C(=O)c2ccccc2C1=O (configuration not stated) was read as TRPM1 prom inh 63.8*, LMP1 NFkB inh 11.7, KKLEB tox -8.1, Peg3 promoter 12.0, HIF-2a block 11.4 and CF NFkB block 5.2.
For OC(c1ccc2ccccc2c1)c1ncc(-c2ccc(C(F)(F)F)cc2)[nH]1 (configuration not stated) the results were KKLEB tox 7.4, Peg3 promoter 41.5, HIF-2a block 25.6 and CF NFkB block 1.6.
`Nc1nc(Nc2ccccc2)sc1C(=O)c1ccccc1` gave TRPM1 prom inh -65.4, LMP1 NFkB inh -59.0, KKLEB tox -19.7, Peg3 promoter 91.1*, HIF-2a block -381.0 and CF NFkB block 87.4*.
`N=c1c2c(n(Cc3ccc(Cl)c(Cl)c3)c3c1CCC3)CCCC2` gave TRPM1 prom inh 70.7*, LMP1 NFkB inh 6.1, KKLEB tox -17.4, Peg3 promoter 39.3, HIF-2a block 24.7 and CF NFkB block 38.2.
Screening O=C(Nc1nc2cc3c(cc2s1)OCO3)c1ccco1 returned TRPM1 prom inh 9.7, LMP1 NFkB inh 57.8*, KKLEB tox -11.0, Peg3 promoter 19.9, HIF-2a block -10.5 and CF NFkB block -25.5.
`O=C1NC[C@H](CCCCN2CCN(CCC3CCCCC3)C(=O)C2=O)N(CCC2CCCCC2)C1=O` gave HIF-2a block 14.3.
Screening CCNC(=O)N(C)c1c(CC)nc2ccc(C(=O)Nc3cccc(OCC(=O)N(C)C)c3)cn12 returned KKLEB tox -0.4, Peg3 promoter 6.9, HIF-2a block 6.4 and CF NFkB block -2.2.
For O=C(Nc1ccc2c(c1)OCCO2)c1coc2ccccc2c1=O the results were TRPM1 prom inh 72.6*, LMP1 NFkB inh 17.6, KKLEB tox 3.8, Peg3 promoter 3.3, HIF-2a block 16.6 and CF NFkB block 24.8.
Screening CCC(C(=O)Nc1ccccc1C(=O)N1CCCC1)N1C(=O)c2ccccc2C1=O (configuration not stated) returned TRPM1 prom inh 6.6, LMP1 NFkB inh -16.7, KKLEB tox -12.0, Peg3 promoter 7.8, HIF-2a block 17.0 and CF NFkB block 11.8.
O=C(O)c1cccc(NC(=S)NC(NC(=O)c2cccc([N+](=O)[O-])c2)C(Cl)(Cl)Cl)c1 (configuration not stated) was read as TRPM1 prom inh 25.0, LMP1 NFkB inh -2.7, KKLEB tox -6.9, Peg3 promoter -6.3, HIF-2a block -6.4 and CF NFkB block 8.0.
`Cc1ccc(NN2C(=O)C=C(c3ccc(Cl)cc3)C2=O)cc1` gave TRPM1 prom inh 18.6, LMP1 NFkB inh 2.5, KKLEB tox -10.7, Peg3 promoter 105.5*, HIF-2a block 4.1 and CF NFkB block 37.2.
C/C(=N\Nc1nc2ccccc2[nH]1)c1ccccn1 was read as TRPM1 prom inh 53.9, LMP1 NFkB inh 93.4*, KKLEB tox -22.5, Peg3 promoter -94.8, HIF-2a block -149.6 and CF NFkB block 27.0.
`CC(=NNC(=S)Nc1cccc(C)c1)c1ccccn1` gave TRPM1 prom inh 72.2*, LMP1 NFkB inh 76.1*, KKLEB tox -7.1, Peg3 promoter -55.5, HIF-2a block -215.1 and CF NFkB block -12.1.
For COc1cccc(CNc2nc(NCc3ccccc3)nc3ccsc23)c1 the results were KKLEB tox -8.6, Peg3 promoter 64.0*, HIF-2a block 5.8 and CF NFkB block 20.1.
Screening COc1ccccc1C(=O)Nc1c(C(=O)N(CCN(C)C)Cc2ccco2)oc2ccccc12 returned TRPM1 prom inh -3.5, LMP1 NFkB inh -8.3, KKLEB tox -31.2, Peg3 promoter 92.3*, HIF-2a block -2.8 and CF NFkB block 12.8.
CC(C)(C)c1ccc(C(=O)N2CCC(=O)N(C(CO)Cc3ccccc3)CC2)cc1 (configuration not stated) was read as TRPM1 prom inh -2.1, LMP1 NFkB inh 78.4*, KKLEB tox -10.3, Peg3 promoter 1.6, HIF-2a block 1.8 and CF NFkB block -0.9.
For CC(C)OCCCNC1=C(Cl)C(=O)c2ccccc2C1=O the results were KKLEB tox -23.7, Peg3 promoter -229.8, HIF-2a block 63.9* and CF NFkB block 6.8.
`O=C(O)c1ccc2c(c1Nc1ccccc1)C(=O)c1ccccc1C2=O` gave TRPM1 prom inh 11.7, LMP1 NFkB inh 42.5*, KKLEB tox -5.5, Peg3 promoter -12.0, HIF-2a block -1.7 and CF NFkB block -31.7.
Screening CCOC(=O)CC1(C)Oc2cc(Cl)ccc2N1S(=O)(=O)c1ccc(C)cc1 (configuration not stated) returned HIF-2a block -6.4.
For CC(=O)Oc1ccc(CC(C(=O)O)N2C(=O)c3ccccc3C2=O)cc1 (configuration not stated) the results were TRPM1 prom inh 4.6, LMP1 NFkB inh 4.3, KKLEB tox 5.3, Peg3 promoter -9.4, HIF-2a block -36.4 and CF NFkB block -2.0.
`COCCCNCC1C(Oc2ccc(Cl)cc2)C(=O)N1c1ccccc1C` (configuration not stated) gave TRPM1 prom inh 1.4, LMP1 NFkB inh 75.8*, KKLEB tox -4.4, Peg3 promoter 6.3, HIF-2a block 4.4 and CF NFkB block 1.9.
For COc1ccc2sc(-c3ccccc3OC)c(-c3ccc(OCCN4CCOCC4)cc3)c2c1 the results were TRPM1 prom inh -9.5, LMP1 NFkB inh -3.6, KKLEB tox -27.0, Peg3 promoter 23.4, HIF-2a block 12.3 and CF NFkB block 37.8.
`CN(C)S(=O)(=O)c1ccc(C(=O)NCc2ccccc2)cc1` gave TRPM1 prom inh 3.3, LMP1 NFkB inh 8.3, KKLEB tox -7.5, Peg3 promoter 0.1, HIF-2a block 6.2 and CF NFkB block 3.3.
Cc1nn(-c2ccccc2)c(N2CCCC2)c1/C=N/NC(=O)c1cc(-c2ccccn2)nc2ccccc12 was read as TRPM1 prom inh 8.2, LMP1 NFkB inh 8.6, KKLEB tox -6.7, Peg3 promoter 56.8*, HIF-2a block 16.2 and CF NFkB block 40.4.
For COc1ccc(NC(=O)CN(C)C(=O)CCc2ccccc2)cc1 the results were TRPM1 prom inh -0.6, LMP1 NFkB inh 2.0, KKLEB tox -1.2, Peg3 promoter 1.2, HIF-2a block -2.3 and CF NFkB block 2.1.
`CC1(C(=O)NS(=O)(=O)C2CC2)CCCN(C(=O)c2cccnc2Oc2ccccc2)C1` (configuration not stated) gave KKLEB tox 14.4, Peg3 promoter 7.4, HIF-2a block 15.9 and CF NFkB block -11.2.
Screening O=C1/C(=C/c2ccccc2F)SC(=S)N1CCC(=O)N1CCCCC1CCO (configuration not stated) returned TRPM1 prom inh 13.6, LMP1 NFkB inh 5.0, KKLEB tox 1.2, Peg3 promoter 52.8*, HIF-2a block 4.0 and CF NFkB block -1.2.
